Common to all, as to assay: NCI-60 one-dose screen, 48 h (100 = growth as untreated, 0 = no growth, -100 = all killed)
Details in all cases: 10 µM unless noted

Assay [1] has as its system HCT-15 colon.
Assay [2] deals with HT29 colon.
Assay [3] relates to SNB-75 CNS.
For assay [4], the system named is SNB-19 CNS.
Assay [5] concerns U251 CNS.
For assay [6], the system named is PC-3 prostate.
Assay [7] has as its system SK-MEL-5 melanoma.
Assay [8] has as its system UACC-62 melanoma.
The subject of assay [9] is LOX IMVI melanoma.
Assay [10] concerns SK-MEL-28 melanoma.
Assay [11] has as its system SK-MEL-2 melanoma.
Assay [12] relates to EKVX NSCLC.
Assay [13] deals with SN12C renal.
Assay [14] relates to UO-31 renal.
Assay [15] has as its system TK-10 renal.
Assay [16] concerns ACHN renal.
The subject of assay [17] is CAKI-1 renal.
The test system of assay [18] is A498 renal.
For assay [19], the system named is CCRF-CEM leukemia.
Assay [20] relates to MOLT-4 leukemia.

The panel holds about 83,000 compounds, 20% with a hit somewhere; the sample as a whole holds those more often.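 Assay: single dose, 48 h. Readout: percent growth (0 = no net growth; negative = cell death). Active: <10.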 Unmarked numbers belong to inactive results. Active and inactive are the calls of the source.

Take `O=C1/C(=C/c2ccc(F)cc2)COc2ccc(O)c(O)c21`: the growth in assay [1] was -27.7% (active); in assay [2], 13.5%; in assay [3], 26.9%; in assay [4], 33.4%; in assay [5], 1.66% (active); in [6] it was -0.716% (active). Moreover, the growth in [7] is 56.3%; in [8] it was 7.26% (active); in assay [9], -85.2% (active); in [10] it was 44.1%; in assay [11], 74.8%; in [12], 51.4%. Besides, the growth is -49.9% (active) in assay [13]; -96.9% (active) in assay [14]; 17.8% in [15]; -67.1% (active) in assay [16]; 9.04% (active) in assay [17]; 105% in [18]. Further, the values for the growth in assay [19] and in assay [20] were 3.39% (active) and 4.21% (active), respectively.
For `CC(C)N1CCN(Cc2ccc3c(NNC(=O)c4ccccc4)nc4cc(F)ccc4n23)CC1`, the growth in assay [1] was 31.7%; in [2] it was 31.3%; in [3], 54.7%; in [4], 29.7%; in assay [5] it was 17%; in [6] it was 36.9%. The growth is -8.08% (active) in [7]; 7.2% (active) in assay [8]; 6.12% (active) in [9]; 29.5% in [10]; 59.6% in [11]; 18.1% in assay [12]. Moreover, the growth in [13] was 17.3%; in assay [14], 8.43% (active); in [15] it was 36.2%; in assay [16], 10.8%; in assay [17] it was 12.5%; in assay [18] it was -15.8% (active). Besides, the growth in assay [19] is 10.8%; in assay [20] it was 11.7%.
On to `O=C1/C(=C/c2ccc(-c3ccc(Br)cc3)o2)SC(=S)N1CCc1ccc(O)cc1`, for which the growth in assay [1] is 78.9%; in [2], 76.8%; in [3], 37.9%; in [4] it was 85.5%; in assay [5] it was 78.9%; in assay [6] it was 61.3%. Also, the growth in assay [7] is 92.5%; in [8] it was 49.6%; in [9] it was 71.7%; in assay [10] it was 103%; in [11], 2.89% (active); in assay [12], 77.2%. Besides, the growth in [13] was 69.6%; in assay [14], 39.9%; in [15], 87%; in assay [16] it was 83.9%; in [17] it was 39.1%; in assay [18] it was 64.7%. Further, the growth in [19] is 21.7%; in assay [20], 33.6%.
Consider `OCCNCCCOc1ccc2ncnc(Nc3ccc(Oc4cccc(C(F)(F)F)c4)c(Cl)c3)c2c1`, for which the growth was -23.8% (active) in assay [1]; -13.3% (active) in [2]; 62.4% in assay [3]; 44.9% in [4]; 3.99% (active) in assay [5]; 30.5% in [6]. In addition, the growth in [7] was 48.9%; in assay [8] it was 88.3%; in assay [9], -98.9% (active); in [10], 73.1%; in [11] it was 73.5%; in assay [12], 27%. For the same compound, the growth in assay [13] was 58.1%; in [14], 26%; in [15] it was 49%; in assay [16] it was -45.4% (active); in [17], 9.01% (active); in assay [18] it was 58.8%. For the same compound, the growth is 6.8% (active) in [19] and 1.07% (active) in assay [20].
With `CCc1nc2c(=O)[nH]cnc2o1`, the growth was 110% in [1]; 108% in [2]; 82.5% in assay [3]; 112% in assay [4]; 99% in assay [5]; 99.4% in assay [6]. For the same compound, the growth in [7] was 103%; in assay [8], 108%; in assay [9], 94.2%; in assay [10] it was 106%; in assay [11], 113%; in assay [12] it was 104%. Further, the growth was 109% in [13]; 75.7% in assay [14]; 108% in assay [15]; 105% in assay [16]; 100% in assay [17]; 102% in assay [18]. Besides, the growth in assay [19] and in [20] was 108% throughout.
With `CC1=Nc2cnc(Nc3ccc(OCCN4CCCCC4)cc3)nc2Nc2ccccc21`, the growth in [1] is 27.8%; in assay [2], 50.6%; in assay [3], 9.67% (active); in [4], 87.8%; in assay [5], 76.6%; in assay [6] it was 48.7%. For the same compound, the growth in assay [7] is 69.2%; in [8], 85.7%; in assay [9], 47.6%; in assay [10], 99.3%; in assay [11] it was 50.2%; in [12], 78.3%. Also, the growth is 49.2% in assay [13]; 11% in assay [14]; 64.2% in assay [15]; 27.1% in assay [16]; 17.2% in [17]; -9.49% (active) in assay [18]. In addition, the growth in [19] is 70.2%; in assay [20], 25.4%.
Take `CC1=C(CCC(C)N(C)Cc2ccc(OCCCN3CCCC3)cc2)C(C)(C)CCC1` (stereo not given): the growth is -14% (active) in assay [1]; -12% (active) in assay [2]; 63.1% in [3]; 41.8% in [4]; -11.9% (active) in assay [5]; 31.8% in assay [6]. The growth in assay [7] was -93.7% (active); in assay [8], -63.9% (active); in assay [9], -81.4% (active); in assay [10], -80.6% (active); in [11], -55.2% (active); in [12] it was 47.4%. In addition, the growth in assay [13] is 56.9%; in assay [14] it was 20.3%; in assay [15], 49.9%; in [16], 36.8%; in [17], 49.9%; in assay [18], 57.2%. For the same compound, the growth was 11.1% in assay [19] and -24.2% (active) in assay [20].

Values taken from PubChem BioAssay (NCI).
